Data on 24 compounds can be found in PubChem BioAssay (NCI).

About 83,000 compounds went through this panel and 20% of them were active in at least one assay; those are over-represented in the sample as a whole.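 Single-concentration screen, 48 h exposure, 96-well plates. Endpoint: percent growth. Below 10 = active.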 A number with no mark means an inactive call. The source made the active and inactive calls.

Test systems include HCT-15 colon; SNB-75 CNS; SNB-19 CNS; PC-3 prostate; SK-MEL-5 melanoma; UACC-62 melanoma; LOX IMVI melanoma; SK-MEL-28 melanoma; U251 CNS; HT29 colon.
Assay in all cases: NCI-60 one-dose screen, 48 h (100 = growth as untreated, 0 = no growth, -100 = all killed)
Holding throughout (conditions): 10 µM unless noted

In the case of `CCCCN(C)N=Nc1ccc(C(N)=O)cc1`, the growth with HCT-15 colon was 114%; with SNB-75 CNS, 97.3%; in the experiment on SNB-19 CNS, 105%; in the experiment with PC-3 prostate, 103%; in the experiment on SK-MEL-5 melanoma it was 108%; in the experiment with UACC-62 melanoma it was 98.7%. Moreover, the figures for the growth in the experiment on LOX IMVI melanoma and in the experiment with SK-MEL-28 melanoma were 107% and 104%, respectively.
Consider `Cc1cc(=O)oc2cc(OC(=O)N3CCN(C)CC3)ccc12`, for which the growth in the experiment on HCT-15 colon was 99.4%; in the experiment with SNB-19 CNS it was 100%; with U251 CNS, 107%; with PC-3 prostate, 96.7%; in the experiment on SK-MEL-5 melanoma, 102%; in the experiment with LOX IMVI melanoma, 95.1%. In addition, in the experiment on SK-MEL-28 melanoma, the growth is 101%.
`CC(=O)O.CN1[CH-]N(Cc2ccc(C#N)cc2)c2ccccc21.[Ag+]`: the growth was 102% in the experiment with HCT-15 colon; 94.7% in the experiment on SNB-75 CNS; 109% with SNB-19 CNS; 97.4% in the experiment on U251 CNS; 91.1% in the experiment on PC-3 prostate; 41.7% in the experiment with SK-MEL-5 melanoma. Also, the growth with UACC-62 melanoma was 112%; in the experiment on LOX IMVI melanoma, 91.8%; in the experiment on SK-MEL-28 melanoma it was 95.3%.
In the case of `O=C(S)CNC(=O)c1ccccc1`, the growth in the experiment on HCT-15 colon was 112%; in the experiment on SNB-75 CNS it was 96.3%; in the experiment with SNB-19 CNS, 94.9%; in the experiment with U251 CNS, 95.3%; in the experiment with PC-3 prostate, 91.2%; with SK-MEL-5 melanoma, 99.7%. Further, the growth with UACC-62 melanoma is 106%; in the experiment on LOX IMVI melanoma, 98.2%; with SK-MEL-28 melanoma, 104%.
Regarding `CN1C(=O)CNC(=O)[C@H](NC(=O)c2nc3ccccc3cc2O)CSSC[C@H]1C(=O)NCCCc1nc2ccccc2cc1O`, the growth in the experiment with HCT-15 colon was 93.3%; in the experiment on SNB-75 CNS, 151%; with SNB-19 CNS, 100%; in the experiment on U251 CNS it was 69.1%; in the experiment on PC-3 prostate, 44.7%; in the experiment with SK-MEL-5 melanoma, 35.2%. Besides, the growth in the experiment with UACC-62 melanoma is 18.9%; in the experiment with LOX IMVI melanoma it was -52.4% (active); in the experiment on SK-MEL-28 melanoma it was 61.9%.
With `COc1ccc(-n2c(N)c(-c3nc4ccccc4[nH]3)cc(C#N)c2=O)cc1`, the growth in the experiment with HCT-15 colon was 89.4%; with SNB-75 CNS it was 60.5%; with SNB-19 CNS, 78.9%; in the experiment on U251 CNS, 103%; with PC-3 prostate, 85.4%; in the experiment on UACC-62 melanoma, 102%. Further, the growth in the experiment with LOX IMVI melanoma is 98.2%; in the experiment on SK-MEL-28 melanoma, 100%.
As for `Nc1nc(Cl)cc(=O)n1Cc1ccccc1`, the growth with HCT-15 colon was 98.3%; in the experiment on SNB-75 CNS, 82.3%; with SNB-19 CNS, 93.7%; in the experiment on U251 CNS it was 101%; in the experiment with PC-3 prostate, 95.7%; in the experiment on SK-MEL-5 melanoma it was 108%. Moreover, the growth was 88.6% with UACC-62 melanoma, 92.1% in the experiment on LOX IMVI melanoma and 108% in the experiment on SK-MEL-28 melanoma.
As to `Brc1c[n+](Cc2ccc3ccccc3c2)cn1Cc1ccc2ccccc2c1`, the growth is 93.6% with HCT-15 colon; -30.8% (active) in the experiment with SNB-75 CNS; 17.3% in the experiment on SNB-19 CNS; 21.5% in the experiment with U251 CNS; 8.5% (active) in the experiment on PC-3 prostate; -85.2% (active) in the experiment with SK-MEL-5 melanoma. In addition, the values for the growth with UACC-62 melanoma, in the experiment with LOX IMVI melanoma and with SK-MEL-28 melanoma were -59.8% (active), -89% (active) and -3.7% (active), respectively.
Consider `COc1ccc(/C=C/c2c(C(=O)/C=C/c3ccc(C(F)(F)F)cc3)c(C)nc3ccccc23)cc1`, for which the growth with HCT-15 colon is -20.2% (active); in the experiment on SNB-19 CNS, -43.1% (active); in the experiment on U251 CNS, -69% (active); in the experiment on PC-3 prostate, -23.4% (active); in the experiment on SK-MEL-5 melanoma, -79.9% (active); with UACC-62 melanoma it was -29% (active). For the same compound, the growth in the experiment on LOX IMVI melanoma is -91.2% (active); with SK-MEL-28 melanoma, -50.7% (active).
On to `CC(C)c1cc(C(C)C)c(S(=O)(=O)Oc2ccc(NC(=O)c3ccc(Cl)cc3)cc2)c(C(C)C)c1`, for which the growth in the experiment on HCT-15 colon was 20.2%; in the experiment on SNB-75 CNS it was 64.9%; in the experiment on SNB-19 CNS, 17.6%; in the experiment with U251 CNS it was 20.9%; with PC-3 prostate, 14%; with SK-MEL-5 melanoma it was 31.4%. Besides, the growth in the experiment with UACC-62 melanoma is 9.11% (active); in the experiment with LOX IMVI melanoma, 33.5%; in the experiment on SK-MEL-28 melanoma, 56.8%.
In the case of `COc1ccc(-c2nc3sc(-c4ccccc4)cn3n2)cc1`, the growth in the experiment with HT29 colon was 29.6%; in the experiment on SNB-19 CNS it was 65.9%; in the experiment with U251 CNS, 78.8%; with PC-3 prostate, 66.5%; in the experiment on SK-MEL-5 melanoma, 34.4%; with UACC-62 melanoma it was 57.2%. For the same compound, the growth is 54.4% in the experiment on LOX IMVI melanoma and 67.6% with SK-MEL-28 melanoma.
With `Cn1cc(-c2cc3ncnc(Nc4ccc(CC(=O)Nc5cc(C(C)(C)C)nn5C)cc4)c3s2)cn1`, the growth is 50% in the experiment on HT29 colon; 56.3% with SNB-75 CNS; 95.7% with SNB-19 CNS; 61.2% in the experiment with U251 CNS; 43.9% in the experiment on PC-3 prostate; 49% in the experiment with SK-MEL-5 melanoma. Moreover, the growth is 33.5% with UACC-62 melanoma, 33.6% in the experiment on LOX IMVI melanoma and 77.2% in the experiment with SK-MEL-28 melanoma.
For the compound `COc1cc(/C=C/c2ccccc2)cc(OC)c1`, the growth with HT29 colon is 90.4%; with SNB-75 CNS, 93.1%; in the experiment on SNB-19 CNS, 98.7%; in the experiment on PC-3 prostate, 94.6%; with UACC-62 melanoma, 83.4%; in the experiment with SK-MEL-28 melanoma, 111%.
`Oc1ccc(Cl)cc1Cc1cc(Cl)cc(Cl)c1O`: the growth was 107% in the experiment on HT29 colon; 60.5% with SNB-75 CNS; 34.8% in the experiment on SNB-19 CNS; 13% in the experiment with U251 CNS; -0.0941% (active) in the experiment with PC-3 prostate; 5.53% (active) in the experiment with SK-MEL-5 melanoma. The growth with UACC-62 melanoma is -9.82% (active); in the experiment with LOX IMVI melanoma, 20.2%; in the experiment on SK-MEL-28 melanoma, 31.2%.
Consider `O=C(/C=C/c1cccc2ccccc12)c1ccc(NC(=O)c2ccccc2CN2C(=O)c3ccccc3C2=O)cc1`, for which the growth with HT29 colon is 41.7%; in the experiment on SNB-75 CNS it was 61.2%; in the experiment with SNB-19 CNS, 76.7%; with U251 CNS, 64.5%; in the experiment with PC-3 prostate, 74%; in the experiment with SK-MEL-5 melanoma it was 87.9%. For the same compound, the growth is 69.3% in the experiment with UACC-62 melanoma, 60.9% in the experiment with LOX IMVI melanoma and 96.7% in the experiment with SK-MEL-28 melanoma.
For `S=C(c1cccs1)N1CCN(c2cccc(Cl)c2)CC1`, the growth with HT29 colon is 89.8%; in the experiment on SNB-75 CNS it was 100%; in the experiment with SNB-19 CNS, 102%; in the experiment on PC-3 prostate, 89.5%; in the experiment on SK-MEL-5 melanoma, 92.1%; in the experiment with UACC-62 melanoma, 88.1%. Moreover, the results for the growth in the experiment with LOX IMVI melanoma and in the experiment with SK-MEL-28 melanoma were 109% and 104%, respectively.
Turning to `CC([C@H]1CCC2C3CCC4C[C@@H](NC=O)CC[C@]4(C)C3CC[C@@]21C)N(C)C` (stereo partly specified), the growth was -49.4% (active) with HT29 colon; -1.26% (active) in the experiment with SNB-75 CNS; 44.6% in the experiment with SNB-19 CNS; 4.82% (active) in the experiment with U251 CNS; 5.08% (active) in the experiment with PC-3 prostate; -96.7% (active) in the experiment on SK-MEL-5 melanoma. Further, the growth in the experiment with UACC-62 melanoma is -51.3% (active); with LOX IMVI melanoma it was -58.7% (active); in the experiment on SK-MEL-28 melanoma, -94.2% (active).
In the case of `C[C@]12CC[C@@H]3c4cc(OC(F)F)c(OS(N)(=O)=O)cc4CC[C@H]3[C@@H]1CC[C@@H]2O`, the growth in the experiment on HT29 colon is 13.9%; in the experiment on SNB-75 CNS, -15.7% (active); with SNB-19 CNS it was 48.4%; with U251 CNS it was 28.2%; with PC-3 prostate it was 25.5%; in the experiment on SK-MEL-5 melanoma, 6.56% (active). For the same compound, the growth is 55.7% in the experiment with UACC-62 melanoma, 28.6% with LOX IMVI melanoma and 53.6% in the experiment on SK-MEL-28 melanoma.
Take `CCOc1c(B(O)O)cccc1-c1nc2ccc3[nH]ncc3c2c2c1CCCC2`: the growth is 78.7% in the experiment with HT29 colon; -38.5% (active) with SNB-75 CNS; 85.2% in the experiment with SNB-19 CNS; 75.4% in the experiment on U251 CNS; 68.3% in the experiment on PC-3 prostate; 86.7% with SK-MEL-5 melanoma. The growth was 88.1% in the experiment with UACC-62 melanoma, 37% with LOX IMVI melanoma and 96.5% in the experiment on SK-MEL-28 melanoma.
Regarding `COc1ccc2[nH]c(-c3ccccc3)c(/C=C(\C#N)S(=O)(=O)c3ccccc3)c2c1`, the growth is 63.2% with SNB-19 CNS; 49.6% in the experiment on PC-3 prostate; 14.9% with SK-MEL-5 melanoma; 42.1% in the experiment with UACC-62 melanoma; 61.2% in the experiment on LOX IMVI melanoma; 53.4% in the experiment on SK-MEL-28 melanoma.
For `CNCCCNc1nc2ccccc2c2c(=O)c3cc(F)ccc3sc12`, the growth in the experiment with HT29 colon was -39.7% (active); in the experiment on SNB-75 CNS it was 59.5%; in the experiment on SNB-19 CNS, 65%; with U251 CNS it was 2.96% (active); in the experiment on PC-3 prostate it was 39.6%; with SK-MEL-5 melanoma it was 73.7%. Besides, the growth was -1.88% (active) in the experiment with UACC-62 melanoma, -96.2% (active) in the experiment on LOX IMVI melanoma and 50.1% in the experiment on SK-MEL-28 melanoma.
Regarding `CCC(=O)Nc1ccc(-c2nc(-c3cccc(OC)c3)c(-c3ccnc(Br)c3)[nH]2)cc1`, the growth in the experiment with HT29 colon was 54.7%; in the experiment with SNB-19 CNS, 67.8%; with U251 CNS it was 53.4%; with PC-3 prostate it was 39.4%; in the experiment with SK-MEL-5 melanoma, 47.8%; with UACC-62 melanoma it was 48.8%. Besides, the growth in the experiment on LOX IMVI melanoma is 43.3%; in the experiment with SK-MEL-28 melanoma, 66%.
As to `Cc1cc2nc3ccc(N=Nc4ccc(N(C)C)cc4)cc3n(-c3ccccc3)c-2cc1=N`, the growth with HT29 colon is -67% (active); in the experiment on SNB-75 CNS, -84% (active); with SNB-19 CNS, -93.7% (active); in the experiment with U251 CNS, -69.4% (active); in the experiment on PC-3 prostate, -72.3% (active); in the experiment on SK-MEL-5 melanoma, -95.3% (active). Further, the figures for the growth with UACC-62 melanoma, in the experiment with LOX IMVI melanoma and in the experiment on SK-MEL-28 melanoma were -76.7% (active), -66.5% (active) and -96.6% (active), respectively.
Take `O=C1c2cccc3cccc(c23)C(=O)N1Nc1nc(NC2CCCCC2)nc(N2CCOCC2)n1`: the growth in the experiment on HT29 colon is 107%; with SNB-75 CNS, 88.9%; in the experiment with U251 CNS, 97.5%; with PC-3 prostate, 98.2%; in the experiment with SK-MEL-5 melanoma, 92.7%; in the experiment with UACC-62 melanoma, 89.1%. Further, the growth in the experiment with LOX IMVI melanoma is 91.1%; in the experiment on SK-MEL-28 melanoma it was 101%.
